Data taken from PubChem BioAssay (EPA / NIEHS).
Calls of active or inactive are those of the source. How the source made its calls: active means hit-call score of the fitted dose curve at least 0.9, where 1 is the maximum; inactive means score below 0.9.

Columns and labels:
[1] = ATG_GLI_CIS: Attagene CIS-FACTORIAL HepG2 Assay for human Zinc Finger Protein GLI1 (AID 2282945); settings: HepG2, Attagene cis-factorial reporter mRNA, GLI element; actives raise or lower the signal
Summary of the method: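 Bidirectional curve fits relative to DMSO, using reporter mRNA levels from RT-PCR plus capillary electrophoresis. Cells were HepG2 transiently carrying cis-regulated reporter constructs, harvested 24 h after dosing.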

[2] = ATG_GRE_CIS: Attagene CIS-FACTORIAL HepG2 Assay for human Glucocorticoid Response Elements (GRE) (AID 2282947); settings: HepG2 GRE cis-reporter, Attagene multiplex mRNA; actives raise or lower the signal
Summary of the method: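 Transient MRTU transfection of human HepG2 liver cells; cis-regulated reporters report endogenous factors. 24 h dosing → RNA isolation → RT-PCR → 6-FAM primer extension → HpaI cut → CE fragment analysis. Bidirectional fit, DMSO negative control.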

[3] = ATG_ISRE_CIS: Attagene CIS-FACTORIAL HepG2 Assay for human Interferon Regulatory Factor 1 (IRF1) binding to an Interferon-Stimulated Response Element (ISRE) (AID 2282948); settings: HepG2 ISRE cis-reporter (Attagene), mRNA transcription readout; actives raise or lower the signal
Summary of the method: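 Transfected HepG2 (multiple reporter transcription units, cis elements) dosed 24 h. RNA → oligo(dT) RT → PCR → 6-FAM primer extension → HpaI → CE. DMSO = negative control/baseline.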

[4] = ATG_M_32_CIS: Attagene CIS-FACTORIAL HepG2 Assay for M32 Transcription Factor (Internal Marker) (AID 2282949); settings: HepG2 Attagene cis-factorial M32 reporter, mRNA; actives raise or lower the signal;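 further: background control marker of the multiplexed CIS panel rather than a real target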
Summary of the method: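 HepG2 cells transiently transfected with multiplexed cis-regulated reporter units, dosed 24 h. Reporter mRNA quantified by RT-PCR, 6-FAM labelling, HpaI digestion and capillary electrophoresis; bidirectional fit vs DMSO.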

[5] = ATG_M_06_CIS: Attagene CIS-FACTORIAL HepG2 Assay for M06 Transcription Factor (Internal Marker) (AID 2282950); settings: HepG2 Attagene CIS-FACTORIAL M06 internal marker reporter; actives raise or lower the signal
Summary of the method: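 HepG2 cells transiently transfected with cis-regulated multiple reporter transcription units were exposed to chemical for 24 h; reporter mRNA was quantified by RT-PCR, 6-FAM primer labelling, HpaI digestion and capillary electrophoresis, fitted bidirectionally against DMSO.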

[6] = biological target: Hypoxia-inducible factor 1-alpha (Homo sapiens) (UniProt Q16665); experiment: ATG_HIF1a_CIS: Attagene CIS-FACTORIAL HepG2 Assay for human Hypoxia Inducible Factor 1 (HIF1A) (AID 2282951); settings: HepG2 Attagene cis-factorial HIF1a reporter transcription; actives raise or lower the signal
Hypoxia-inducible factor 1-alpha (Homo sapiens), sequence (Q16665 whole entry, looked up): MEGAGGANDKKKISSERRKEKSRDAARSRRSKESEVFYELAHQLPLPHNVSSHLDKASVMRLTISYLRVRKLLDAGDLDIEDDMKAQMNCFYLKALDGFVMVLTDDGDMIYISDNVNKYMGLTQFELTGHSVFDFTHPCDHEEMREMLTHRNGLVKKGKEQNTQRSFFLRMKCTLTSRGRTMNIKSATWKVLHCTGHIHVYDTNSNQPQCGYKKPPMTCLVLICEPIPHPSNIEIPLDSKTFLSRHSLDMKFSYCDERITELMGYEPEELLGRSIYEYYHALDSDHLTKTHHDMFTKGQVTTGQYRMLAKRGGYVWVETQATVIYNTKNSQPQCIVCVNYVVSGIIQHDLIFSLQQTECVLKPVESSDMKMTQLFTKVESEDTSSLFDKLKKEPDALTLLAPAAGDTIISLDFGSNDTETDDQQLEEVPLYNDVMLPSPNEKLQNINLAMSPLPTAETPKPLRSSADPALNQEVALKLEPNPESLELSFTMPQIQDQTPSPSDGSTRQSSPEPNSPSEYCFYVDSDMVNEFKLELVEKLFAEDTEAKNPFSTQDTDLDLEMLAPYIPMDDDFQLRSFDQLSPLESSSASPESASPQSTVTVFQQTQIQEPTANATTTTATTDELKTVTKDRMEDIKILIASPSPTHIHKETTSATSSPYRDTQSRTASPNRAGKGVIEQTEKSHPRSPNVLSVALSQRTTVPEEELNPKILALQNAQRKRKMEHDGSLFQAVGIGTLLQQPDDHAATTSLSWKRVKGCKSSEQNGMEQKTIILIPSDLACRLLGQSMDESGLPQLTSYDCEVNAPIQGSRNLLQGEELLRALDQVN
Summary of the method: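 In this multiplexed cell assay, HepG2 cells bearing transfected cis reporters are dosed for 24 h and reporter mRNA is read by RT-PCR plus capillary electrophoresis; signal increases and decreases are both scored against DMSO.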

[7] = biological target: Hepatocyte nuclear factor 6 (Homo sapiens) (UniProt Q9UBC0); experiment: ATG_HNF6_CIS: Attagene CIS-FACTORIAL HepG2 Assay for human Hepatocyte Nuclear Factor 6 (HNF6) (AID 2282952); settings: HepG2 Attagene cis-factorial HNF6 reporter transcription; actives raise or lower the signal
Hepatocyte nuclear factor 6 (Homo sapiens), sequence (Q9UBC0 whole entry, looked up): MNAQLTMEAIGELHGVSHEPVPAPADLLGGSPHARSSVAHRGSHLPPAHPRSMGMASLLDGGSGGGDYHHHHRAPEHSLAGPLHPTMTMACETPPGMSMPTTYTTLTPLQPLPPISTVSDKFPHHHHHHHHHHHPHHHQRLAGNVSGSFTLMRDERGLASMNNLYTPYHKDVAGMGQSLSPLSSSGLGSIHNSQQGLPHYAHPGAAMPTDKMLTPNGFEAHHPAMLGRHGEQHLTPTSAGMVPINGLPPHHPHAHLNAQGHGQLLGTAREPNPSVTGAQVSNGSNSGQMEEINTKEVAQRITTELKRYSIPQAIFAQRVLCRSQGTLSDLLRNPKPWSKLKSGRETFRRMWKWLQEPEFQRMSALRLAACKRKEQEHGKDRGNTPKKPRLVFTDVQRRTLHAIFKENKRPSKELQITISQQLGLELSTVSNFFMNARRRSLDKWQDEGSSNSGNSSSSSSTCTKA
Summary of the method: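 Transiently transfected HepG2 cells expressing cis-regulated reporter transcription units were exposed to chemical for 24 h in a 24-well format. Reporter transcript abundance was determined by fluorescence capillary electrophoresis.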

[8] = biological target: Heat shock factor protein 1 (Homo sapiens) (UniProt Q00613); experiment: ATG_HSE_CIS: Attagene CIS-FACTORIAL HepG2 Assay for human Heat Shock Transcription Factor 1 (HSE) (AID 2282953); settings: HepG2 HSE cis-reporter, Attagene RNA transcription; actives raise or lower the signal
Heat shock factor protein 1 (Homo sapiens), sequence (Q00613 whole entry, looked up): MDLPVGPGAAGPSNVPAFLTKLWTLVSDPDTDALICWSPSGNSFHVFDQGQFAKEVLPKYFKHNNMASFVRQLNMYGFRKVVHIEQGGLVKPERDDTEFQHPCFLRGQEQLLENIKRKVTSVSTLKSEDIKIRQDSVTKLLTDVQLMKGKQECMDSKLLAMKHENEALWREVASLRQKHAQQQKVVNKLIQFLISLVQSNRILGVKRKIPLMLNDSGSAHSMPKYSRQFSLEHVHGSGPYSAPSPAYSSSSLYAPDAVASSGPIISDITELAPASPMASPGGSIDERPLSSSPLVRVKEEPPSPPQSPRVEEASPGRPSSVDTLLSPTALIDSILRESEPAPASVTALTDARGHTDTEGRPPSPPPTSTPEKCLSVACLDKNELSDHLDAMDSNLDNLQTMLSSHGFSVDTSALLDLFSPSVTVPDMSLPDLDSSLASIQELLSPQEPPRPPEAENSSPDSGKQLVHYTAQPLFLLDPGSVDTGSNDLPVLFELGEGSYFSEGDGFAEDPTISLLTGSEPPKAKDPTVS
Summary of the method: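 HepG2 cells transiently transfected with multiple reporter transcription units under cis-regulatory promoter control, measuring endogenous transcription factor activity. After 24 h chemical exposure, reporter mRNA quantified by RT-PCR, fluorescent labelling, HpaI digestion and capillary electrophoresis; bidirectional fit versus DMSO.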

[9] = ATG_MRE_CIS: Attagene CIS-FACTORIAL HepG2 Assay for human Metal Responsive Element (MRE) (AID 2282954); settings: HepG2 MRE cis-reporter transcription, Attagene multiplex; actives raise or lower the signal
Summary of the method: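 Transient MRTU transfection of HepG2 (FuGene 6); 24 h dosing; total RNA → oligo(dT) RT, PCR, 6-FAM primer extension, HpaI cut, CE. Bidirectional fit vs DMSO.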

[10] = biological target: Paired box protein Pax-6 (Homo sapiens) (UniProt P26367); experiment: ATG_Pax6_CIS: Attagene CIS-FACTORIAL HepG2 Assay for human Paired Box 6 (PAX6) (AID 2282956); settings: HepG2 CIS-FACTORIAL PAX6 reporter transcription, RNA readout; actives raise or lower the signal
Paired box protein Pax-6 (Homo sapiens), sequence (P26367 whole entry, looked up): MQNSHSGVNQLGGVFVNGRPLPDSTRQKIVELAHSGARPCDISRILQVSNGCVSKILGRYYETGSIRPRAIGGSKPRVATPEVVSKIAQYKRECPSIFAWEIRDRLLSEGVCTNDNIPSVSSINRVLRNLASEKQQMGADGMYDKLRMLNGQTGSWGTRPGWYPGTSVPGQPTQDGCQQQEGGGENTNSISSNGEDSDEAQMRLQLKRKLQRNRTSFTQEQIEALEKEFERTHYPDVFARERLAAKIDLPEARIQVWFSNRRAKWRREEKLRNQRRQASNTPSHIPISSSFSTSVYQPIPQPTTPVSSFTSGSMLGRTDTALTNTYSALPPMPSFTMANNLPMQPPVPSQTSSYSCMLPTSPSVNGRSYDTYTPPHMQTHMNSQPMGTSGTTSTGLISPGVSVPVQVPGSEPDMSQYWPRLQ
Summary of the method: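 Transient MRTU transfection of HepG2 → compound exposure 24 h → TriZol RNA, oligo(dT) RT → PCR, 6-FAM primer extension, HpaI cut → capillary electrophoresis; activity fitted both directions against DMSO.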

[11] = ATG_PXRE_CIS: Attagene CIS-FACTORIAL HepG2 Assay for human Pregnane X Receptor Element (PXRE) (AID 2282957); settings: HepG2 Attagene CIS-FACTORIAL PXRE reporter, mRNA; actives raise or lower the signal
Summary of the method: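 Cis-element reporter mRNA in human hepatoma HepG2 cells is measured 24 h post-dosing by RT-PCR, primer-extension labeling and capillary electrophoresis; gain or loss of signal is fitted relative to DMSO.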

[12] = ATG_PPRE_CIS: Attagene CIS-FACTORIAL HepG2 Assay for human Peroxisome Proliferator-activated Response Element (PPRE) (AID 2282958); settings: HepG2 PPRE cis-element reporter, Attagene transcription factor profiling; actives raise or lower the signal
Summary of the method: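 Multiplexed reporter transcription units under cis-regulatory promoters were transfected into HepG2 cells to capture endogenous factor activity. A 24 h incubation preceded RNA isolation and fluorescent RT-PCR fragment analysis.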

[13] = ATG_RORE_CIS: Attagene CIS-FACTORIAL HepG2 Assay for human RAR-related Orphan Receptor Element (RORE) (AID 2282959); settings: HepG2 Attagene cis-factorial RORE reporter, mRNA; actives raise or lower the signal
Summary of the method: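 Fluorescence intensity of reporter-specific cDNA fragments, separated by capillary electrophoresis, gives the signal. Source: HepG2 liver cells transiently transfected with cis-element reporters and exposed 24 h; DMSO-normalized bidirectional fit.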

[14] = ATG_Sox_CIS: Attagene CIS-FACTORIAL HepG2 Assay for human SRY-box transcription factor (SOX) (AID 2282960); settings: HepG2 Attagene cis-factorial SOX reporter, mRNA; actives raise or lower the signal
Summary of the method: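 After 24 h of chemical treatment, transfected HepG2 reporter cells are lysed for total RNA. Transcript levels come from RT-PCR with labelled primer extension and capillary electrophoresis, analysed bidirectionally versus DMSO.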

[15] = biological target: Transcription factor Sp1 (Homo sapiens) (UniProt P08047); experiment: ATG_Sp1_CIS: Attagene CIS-FACTORIAL HepG2 Assay for human Specificity Protein 1 (Sp1) (AID 2282961); settings: HepG2 Sp1 cis-reporter transcription, actives raise or lower the signal
Transcription factor Sp1 (Homo sapiens), sequence (P08047 whole entry, looked up): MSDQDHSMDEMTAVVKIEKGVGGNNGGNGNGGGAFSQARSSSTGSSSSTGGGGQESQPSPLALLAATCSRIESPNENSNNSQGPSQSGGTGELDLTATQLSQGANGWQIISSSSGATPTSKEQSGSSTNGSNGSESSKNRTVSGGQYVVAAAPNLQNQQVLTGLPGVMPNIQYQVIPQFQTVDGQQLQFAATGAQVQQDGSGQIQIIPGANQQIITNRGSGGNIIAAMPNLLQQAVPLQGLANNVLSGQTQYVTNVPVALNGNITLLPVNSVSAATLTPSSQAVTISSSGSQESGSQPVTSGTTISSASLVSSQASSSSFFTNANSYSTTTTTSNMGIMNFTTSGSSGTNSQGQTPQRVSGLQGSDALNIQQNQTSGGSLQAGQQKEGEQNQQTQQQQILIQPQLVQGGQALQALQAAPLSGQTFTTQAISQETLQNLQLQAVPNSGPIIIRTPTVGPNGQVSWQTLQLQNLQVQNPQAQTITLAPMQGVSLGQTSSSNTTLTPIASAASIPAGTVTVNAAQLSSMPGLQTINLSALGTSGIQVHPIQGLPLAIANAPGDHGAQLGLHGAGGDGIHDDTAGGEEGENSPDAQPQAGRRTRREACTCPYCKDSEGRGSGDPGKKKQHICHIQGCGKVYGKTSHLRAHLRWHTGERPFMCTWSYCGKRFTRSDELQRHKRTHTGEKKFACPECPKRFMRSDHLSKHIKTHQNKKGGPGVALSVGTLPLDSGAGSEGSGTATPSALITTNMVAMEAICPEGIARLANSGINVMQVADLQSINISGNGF
Summary of the method: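 Sp1-driven reporter mRNA, read as capillary electrophoresis fluorescence after RT-PCR, in transiently transfected HepG2 cells dosed for 24 h; signal change in either direction relative to DMSO.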

[16] = ATG_SREBP_CIS: Attagene CIS-FACTORIAL HepG2 Assay for human Sterol Regulatory Element Binding (SREBP) (AID 2282962); settings: HepG2 Attagene cis-factorial SREBP reporter, mRNA; actives raise or lower the signal
Summary of the method: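 Transfected HepG2 (cis-regulated reporter library, endogenous TFs) → compound 24 h → total RNA → oligo(dT) RT → reporter-specific PCR → FAM primer extension, HpaI cut → CE fluorescence. Fit bidirectional vs DMSO.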

[17] = biological target: Signal transducer and activator of transcription 3 (Homo sapiens) (UniProt P40763); experiment: ATG_STAT3_CIS: Attagene CIS-FACTORIAL HepG2 Assay for human Signal Transducer and Activator of Transcription 3 (STAT3) (AID 2282963); settings: HepG2, Attagene cis-factorial STAT3 reporter transcription; actives raise or lower the signal
Signal transducer and activator of transcription 3 (Homo sapiens), sequence (P40763 whole entry, looked up): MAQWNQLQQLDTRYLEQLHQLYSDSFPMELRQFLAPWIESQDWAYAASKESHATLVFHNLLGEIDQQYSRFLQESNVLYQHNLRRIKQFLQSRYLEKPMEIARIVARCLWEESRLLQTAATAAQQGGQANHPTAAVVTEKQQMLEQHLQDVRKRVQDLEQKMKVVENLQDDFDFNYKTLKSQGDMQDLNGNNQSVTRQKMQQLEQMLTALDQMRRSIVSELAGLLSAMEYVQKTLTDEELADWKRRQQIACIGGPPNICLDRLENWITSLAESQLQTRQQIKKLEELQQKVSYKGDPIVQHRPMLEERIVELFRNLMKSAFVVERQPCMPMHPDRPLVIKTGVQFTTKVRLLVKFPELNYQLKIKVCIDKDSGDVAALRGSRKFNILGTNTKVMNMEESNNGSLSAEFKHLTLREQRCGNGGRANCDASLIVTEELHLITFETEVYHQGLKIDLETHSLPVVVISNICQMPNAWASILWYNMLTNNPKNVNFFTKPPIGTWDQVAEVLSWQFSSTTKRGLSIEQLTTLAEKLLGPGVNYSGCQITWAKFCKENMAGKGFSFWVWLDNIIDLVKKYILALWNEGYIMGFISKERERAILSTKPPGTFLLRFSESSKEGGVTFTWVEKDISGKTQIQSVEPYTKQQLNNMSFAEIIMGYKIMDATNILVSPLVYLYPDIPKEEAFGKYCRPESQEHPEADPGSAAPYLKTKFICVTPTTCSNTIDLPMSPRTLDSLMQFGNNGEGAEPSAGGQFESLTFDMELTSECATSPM
Summary of the method: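 Endogenous STAT3-responsive cis-element activity was read in transiently transfected HepG2 cells after 24 h treatment. Reporter transcripts were quantified via RT-PCR and capillary electrophoresis, with DMSO as negative control and bidirectional curve fitting.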

[18] = ATG_TA_CIS: Attagene CIS-FACTORIAL HepG2 Assay for human TA Basal Promoter (AID 2282964); settings: HepG2 Attagene CIS-factorial TA basal promoter reporter; actives raise or lower the signal
Summary of the method: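 HepG2 cells transiently transfected with multiplexed cis-promoter reporter units, dosed 24 h. Reporter mRNA measured by RT-PCR, 6-FAM labelling, HpaI digestion and capillary electrophoresis; bidirectional fit versus DMSO baseline, serving as background control.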

[19] = ATG_PBREM_CIS: Attagene CIS-FACTORIAL HepG2 Assay for human Phenobarbital-responsive Enhancer Module (PBREM) (AID 2282955); settings: HepG2 PBREM cis-reporter, Attagene multiplexed transcription; actives raise or lower the signal
Summary of the method: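 After a 24 h incubation with test chemical, transfected HepG2 cells yield total RNA; reporter-specific RT-PCR products are fluorescently labelled, HpaI-digested and resolved by capillary electrophoresis against ROX size standards.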

[20] = biological target: Bile acid receptor (Homo sapiens) (UniProt Q96RI1); experiment: ATG_IR1_CIS: Attagene CIS-FACTORIAL HepG2 Assay for human Nuclear Receptor Subfamily 1 Group H Member 4 (NR1H4), IR1 submotif (AID 2282946); settings: IR1 reporter transcription, actives raise or lower the signal
Bile acid receptor (Homo sapiens), sequence (Q96RI1 whole entry, looked up, the tested form may be a part): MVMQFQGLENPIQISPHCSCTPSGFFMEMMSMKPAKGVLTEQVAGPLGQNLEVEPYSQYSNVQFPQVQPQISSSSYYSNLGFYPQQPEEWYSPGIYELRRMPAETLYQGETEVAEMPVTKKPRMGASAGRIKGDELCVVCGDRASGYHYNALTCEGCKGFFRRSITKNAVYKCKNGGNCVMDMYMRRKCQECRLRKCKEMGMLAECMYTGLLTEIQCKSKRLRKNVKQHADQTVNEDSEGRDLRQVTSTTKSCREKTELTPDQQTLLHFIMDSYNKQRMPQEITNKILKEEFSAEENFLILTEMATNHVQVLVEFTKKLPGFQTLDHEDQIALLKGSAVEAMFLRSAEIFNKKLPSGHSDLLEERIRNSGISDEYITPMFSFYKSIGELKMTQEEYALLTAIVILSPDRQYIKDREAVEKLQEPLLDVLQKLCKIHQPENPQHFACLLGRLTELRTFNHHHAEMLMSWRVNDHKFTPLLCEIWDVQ
Summary of the method: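 Cells (human HepG2) carry transiently transfected cis-promoter reporter transcription units. Compounds are incubated 24 h, total RNA is reverse-transcribed and amplified, and labelled fragments are resolved by capillary electrophoresis. Curves use DMSO as baseline.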

Measured: AC50

CNCc1cc(F)ccc1Oc1ccc(Cl)c(Cl)c1
active: [11] 7.83 µM
not listed: [19] | [20]
inactive: all other assays above

CC(C)(C)c1cc(O)c(C(C)(C)C)cc1O
active: [1] 114 µM | [3] 114 µM | [4] 40.6 µM | [8] 64.3 µM | [9] 39.2 µM | [19] 61.6 µM | [10] 34.3 µM | [12] 30.9 µM | [13] 22.6 µM | [14] 114 µM | [16] 7.79 µM | [18] 42.2 µM
inactive: [2] | [5] | [7] | [11] | [17]

C=CCOC(=O)c1ccccc1C(=O)OCC=C
active: [20] 25.9 µM | [11] 26.7 µM
not listed: [2] | [6] | [12] | [15] | [19]
inactive: all other assays above

Cc1ccc(C(C)C)c(O)c1
active: [11] 34.5 µM
not listed: [6] | [20]
inactive: all other assays above

Cc1ccc(C)c(O)c1C
not listed: [15] | [20]
inactive: all other assays above

CCCCCCCCCCCCCO
active: [4] 34.3 µM | [6] 8.99 µM | [10] 34.3 µM
not listed: [13] | [15] | [20]
inactive: all other assays above

COc1cc(C=O)ccc1O
not listed: [2] | [6] | [8]
inactive: all other assays above

NCCO
not listed: [12] | [19] | [20]
inactive: all other assays above

Clc1cc(Cl)c(Cl)cc1Cl
not listed: [19] | [20]
inactive: all other assays above

CC(C)c1ccc(C(=O)N=C(N)N)cc1S(C)(=O)=O
active: [11] 31.7 µM
not listed: [12] | [20]
inactive: all other assays above

Oc1ccc2c(c1)OC[C@@H](N1CCC(O)(c3ccc(F)cc3)CC1)[C@H]2O
active: [9] 57.2 µM | [19] 43.2 µM | [10] 63.7 µM | [11] 13.7 µM | [13] 50 µM
not listed: [20]
inactive: all other assays above

Cc1oc(-c2ccccc2)nc1CCOc1cccc2c1ccn2CCC(=O)O
active: [12] 0.0633 µM | [13] 23.8 µM | [16] 26.8 µM
not listed: [15] | [20]
inactive: all other assays above

Nc1ccc(S(=O)(=O)c2ccc(N)cc2)cc1
not listed: [2] | [6] | [15] | [19]
inactive: all other assays above

c1cc(-c2ccncc2)ccn1
not listed: [6] | [20]
inactive: all other assays above

C1CCC(SSC2CCCCC2)CC1
active: [15] 158 µM | [16] 100 µM
not listed: [6] | [20]
inactive: all other assays above
